Hits are enriched below; roughly 11% of the tested compounds scored in any of these assays.
HP1b chromo inh: HTS for Inhibitors of HP1-beta Chromodomain Interactions with Methylated Histone Tails. Chromobox protein homolog 1 (Homo sapiens), P83916. AlphaScreen HP1-beta / biotin-H3K9me3 peptide binding. Potency, µM (doses to about 114 µM), inactives show top-dose activity change, negative = inhibition, hits mostly inhibitors. 390,000 compounds, 0.56% hits; further: potency means the concentration at half of the fitted maximal effect; nearly all actives have a fitted effect of over 70% in size
Target sequence (P83916 whole entry, looked up): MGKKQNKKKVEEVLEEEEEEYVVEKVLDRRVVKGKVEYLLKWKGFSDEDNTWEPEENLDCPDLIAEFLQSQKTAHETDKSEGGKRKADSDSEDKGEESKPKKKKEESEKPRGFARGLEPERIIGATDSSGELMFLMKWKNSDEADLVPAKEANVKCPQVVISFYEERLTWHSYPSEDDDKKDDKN
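HP1-beta protein (50 nM final) preincubated 30 min at room temperature with biotinylated H3(1-18)K9me3 peptide (50 nM) in PBS pH 7.4, 0.01% Tween-20, then compound added for 30 min. AlphaScreen streptavidin donor/nickel chelate acceptor beads (10 ug/mL final), 30 min dark, luminescence read.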
JMJD2A Tudor inh: qHTS Assay for Inhibitors of JMJD2A-Tudor Domain; Potency, µM (highest dose often 114 µM), for inactives: top-dose activity change, negative = inhibition, most hits filed as inhibitors; Lysine-specific demethylase 4A (Homo sapiens), O75164; 390,000 compounds, 4.4% hits; AlphaScreen JMJD2A-Tudor / H3K4me3 peptide binding; further: potency means the concentration at half of the fitted maximal effect; on the % scale 0 is the no-effect control and ±100 the full control effect; nearly all actives have a fitted effect of over 50% in size
G9a block: qHTS Assay for Inhibitors of Histone Lysine Methyltransferase G9a. G9a H3K9 monomethylation, AlphaScreen, 2 h. 350,000 compounds, 8.8% hits. Potency, µM (doses to about 102 µM), inactives show top-dose activity, negative = inhibition, usual class: inhibitors. Histone-lysine N-methyltransferase EHMT2 (Homo sapiens), Q96KQ7. AID 504332, 2011; further: potency means the concentration at half of the fitted maximal effect; on the % scale 0 is the no-effect control and ±100 the full control effect; nearly all actives have a fitted effect of over 75% in size
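AlphaScreen read-out: biotin-H3K9 peptide (500 nM) methylation by 20 nM enzyme with 20 uM SAM, 2 h at room temperature after 15 min compound preincubation; anti-monomethyl H3K9 antibody plus donor/acceptor beads, 10 min dark.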
BAZ2B inh: qHTS Assay for Inhibitors of BAZ2B; AlphaScreen BAZ2B-H3K14Ac peptide displacement; Potency, µM (doses to about 114 µM), for inactives: at the top dose activity change, negative = inhibition, hits mostly inhibitors; 360,000 compounds, 4.4% hits; further: potency means the concentration at half of the fitted maximal effect; on the % scale 0 is the no-effect control and ±100 the full control effect; nearly all actives have a fitted effect of over 60% in size
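Compounds, titrated to a top concentration of 110 uM, were incubated 30 min at room temperature with preformed BAZ2B/acetyl-K14 H3 peptide complex (50 nM each). Proximity signal was measured by AlphaScreen after 20 min with beads.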
L3MBTL1 inh: qHTS Assay for the Inhibitors of L3MBTL1; AlphaScreen L3MBTL1–H3K9me1 peptide binding; Potency, µM (highest dose often 57.1 µM), inactives show at the highest dose activity, negative = inhibition, hits mostly inhibitors; 230,000 compounds, 0.66% hits; Lethal(3)malignant brain tumor-like protein 1 (Homo sapiens), Q9Y468; AID 485360, 2010; further: potency means the concentration at half of the fitted maximal effect; on the % scale 0 is the no-effect control and ±100 the full control effect; nearly all actives have a fitted effect of over 60% in size
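Read-out is AlphaScreen signal from streptavidin donor and nickel chelate acceptor beads (10 ug/mL final each) bridging L3MBTL1 (50 nM) and biotinylated K9-monomethylated H3(1-15) peptide (75 nM), after 30 min compound exposure at room temperature.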
PI5P4Ka inh: qHTS for Inhibitors of phosphatidylinositol 5-phosphate 4-kinase (PI5P4K) | max response, % | 330,000 compounds, 1.2% hits | PI5P4Kalpha enzyme, ADP-Glo luminescence, 60 min; active compounds read low | AID 652105, 2013 | Phosphatidylinositol 5-phosphate 4-kinase type-2 alpha (Homo sapiens), P48426; active means max response of -50% or lower; inconclusive means between -30% and -50%; inactive means -30% or higher; further: value at the top dose of about 77 µM; on the % scale 0 is the no-effect control and ±100 the full control effect
Target sequence (P48426 whole entry, looked up): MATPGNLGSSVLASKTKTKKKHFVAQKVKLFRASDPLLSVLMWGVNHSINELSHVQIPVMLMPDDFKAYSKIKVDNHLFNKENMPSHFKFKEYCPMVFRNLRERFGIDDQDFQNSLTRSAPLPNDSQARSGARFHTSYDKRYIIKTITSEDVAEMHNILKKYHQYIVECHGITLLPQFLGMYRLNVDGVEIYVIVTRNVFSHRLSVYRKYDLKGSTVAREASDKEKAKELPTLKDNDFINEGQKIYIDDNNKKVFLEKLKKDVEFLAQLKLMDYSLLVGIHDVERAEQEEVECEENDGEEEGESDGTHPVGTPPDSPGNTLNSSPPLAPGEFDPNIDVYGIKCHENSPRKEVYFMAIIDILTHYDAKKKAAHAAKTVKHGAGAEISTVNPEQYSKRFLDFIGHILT
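Single end-point luminescence (ADP-Glo) quantified ADP from PI5P4Kalpha turnover; ATP 5 microM final, 1 h at RT, 0.1% CHAPS and 0.28 mM EGTA in HEPES pH 7.4.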
Numbers without * were called inactive; ? = inconclusive; . = no result given; [ ] = another dose, or the depositor's remark. Unless noted, the call rests on the fitted dose curve; in most records, active means well fitted inhibition curve with a large enough effect; inconclusive means small, poorly fitted or top-dose-only effect; inactive means no such curve, though single readings can be large or run the other way.

SMILES | HP1b chromo inh | JMJD2A Tudor inh | G9a block | BAZ2B inh | L3MBTL1 inh | PI5P4Ka inh
O=C(CNCCO)Nc1ccc(F)c(Cl)c1 | -9% | 4% | 8% | -7% | -2% | 1
COc1cc2ccccc2cc1C(=O)Nc1cccc(-c2nc3cc(C)c(C)cc3o2)c1 | 3% | -15% | ? | -2% | . | .
CCOc1cc(CNc2ccc(O)cc2)cc(Cl)c1OCc1ccccc1 | 35µM* | 45µM* | ? | 28µM* | . | .
CCc1ccc(CN(Cc2cn[nH]c2-c2ccc(OC)cc2)C(=O)Nc2ccc(Br)cc2)cc1 | 46% | -3% | -1%[59 µM] | -3% | . | .
O=C(O)/C=C\C(=O)Nc1ccc(Oc2ccccc2)cc1 | 35% | -15% | ? | -22% | 0% | .
COc1c(C)cccc1C(=O)NC(=S)Nc1ccccc1N1CCCC1 | -3% | 50µM* | 32µM* | ? | . | 0
Cc1ccc(F)cc1NC(=O)C1C2CCC(O2)C1C(=O)O (stereo unspecified) | 19% | -24% | 79µM* | 25% | . | 0
CN(C)CCCn1c(=O)n(Cc2ccco2)c(=O)c2c3c(sc21)CCCCC3 | -9% | -33% | ? | -36% | -12% | -7
CCC(C)NCCOc1ccc(Br)cc1 (stereo unspecified) | ? | 3.5µM* | 13µM* | ? | . | -1
CCOc1ccc(CN2CCc3nc(N4CCN(c5ccccn5)CC4)ncc3C2)cc1OC | 17% | 89µM* | ? | 79µM* | . | .
Cc1cccc(C(=O)Nc2scc(-c3ccc(Br)cc3)c2C(=O)O)c1 | 1% | ? | . | . | . | ?
CN(C)c1ncc2nc(-c3ccc(F)cc3)c(=O)n(C[C@H]3CCCO3)c2n1 | . | . | 3%[0.501 µM] | . | . | .
Cc1nnc(C)n1/N=C/C=C/c1ccccc1 | 6% | -14% | 3% | 0% | 1% | 8
CN1CCN(S(=O)(=O)c2cccc(C(=O)Nc3ccccc3N3CCCC3)c2)CC1 | 2% | -13% | ? | -29% | . | 3
CCN(CC)C(=O)CSc1nnc2nnc3cc(OC)ccc3n12 | 11% | -18% | 35µM* | -16% | -6% | -1
CCN(CCO)Cc1cc(=O)oc2cc3c(cc12)CCC3 | 37% | -4% | 40µM* | -25% | 0% | 1
CCOc1ccccc1Nc1ccnc2cc(Cl)ccc12 | 90% | 16% | 4% | 5% | 0% | -3
Cc1cccc(-c2nnn3c2nc(NCCc2ccc(S(N)(=O)=O)cc2)c2cc(Cl)ccc23)c1 | 67% | 2% | -1%[59 µM] | -30% | . | .
Cc1ccc(N=Cc2cc(Cc3ccccc3Cl)cc([N+](=O)[O-])c2O)c(O)c1 | ? | 14µM* | 32µM* | 25µM* | . | -69*
O=C1CC(c2ccccc2)Cc2[nH]c(=O)c(C(=O)Nc3ccc(OC(F)(F)F)cc3)cc21 (stereo unspecified) | 26% | -8% | 10%[59 µM] | 1% | . | .
CCC(Oc1ccc2c(c1)C(=O)CC(C)(C)O2)C(=O)NCCN1CCCCCC1 (stereo unspecified) | ? | 45µM* | 13µM* | ? | -4% | 1
C[C@@H]1CC2[C@@H]3CC[C@H]4CC(=O)CC[C@]4(C)C3=CC[C@]2(C)[C@@]1(O)C(=O)CO (stereo partly specified) | 29% | -4% | 56µM* | -24% | . | -9
COc1ccc(CNc2ncnc3ccc(-c4ccc(N(C)C)cc4)cc23)c(OC)c1 | . | . | -1%[0.501 µM] | . | . | .
COc1ccc(NC(=O)CN(C)CC(=O)NCC2CCCCC2)cc1 | 17% | ? | 56µM* | 0% | 9% | -1
Cc1ccc(N2C(=O)CCC2=O)c(C)c1 | 17% | -7% | . | . | . | 6
SMILES | HP1b chromo inh | JMJD2A Tudor inh | G9a block | BAZ2B inh | L3MBTL1 inh | PI5P4Ka inh
Cc1ccc(S(=O)(=O)NNC(=O)c2ccncc2)cc1[N+](=O)[O-] | 21% | 4µM* | 50µM* | -30% | . | -21
CCN1CCN(CC(=O)N/N=C/c2cc(Br)cs2)CC1 | ? | 4µM* | . | 25µM* | ? | 1
CCCS(=O)(=O)N1CCC(N2CCN(Cc3ccc(F)cc3)C(=O)C2=O)CC1 | 24% | 1% | -4%[12.7 µM] | -10% | . | .
CCOC(=O)c1csc(NC(=O)CSc2nnnn2-c2ccc(OC)cc2)n1 | 37% | -2% | 20%[59 µM] | 0% | 3% | .
Cc1ccc(C)n1-c1ccc(-c2nnco2)cc1 | . | . | 45µM* | -36% | -8% | .
COc1ccc(Oc2ncc3nc(C)c(=O)n(Cc4ccc(F)cc4)c3n2)cc1 | . | . | 3%[12.7 µM] | . | . | .
Cc1cc(OCC(=O)N(Cc2ccc(N(C)C)cc2)C2CCS(=O)(=O)C2)cc(C)c1Cl (stereo unspecified) | -25% | 40µM* | ? | 10µM* | . | .
CSc1nnc2[nH]c(=O)cc(C)n12 | 42% | 4% | 3%[59 µM] | 4% | . | .
CC(C)C[C@@H](CNCC(=O)[C@H](CC(C)C)NC(=O)c1[nH]cnc1C(=O)N[C@@H](C)CN)NC(=O)c1nc[nH]c1C(=O)N[C@@H](Cc1ccccc1)C(=O)O | 35% | -29% | . | . | . | -1
Cc1ccc(NC(=O)CCC(=O)NNC(=O)/C=C/C(=O)O)c(C)c1 | 21% | ? | 10µM* | -36% | 16% | 0
Cc1ccc(Nc2nc(N)c3ccccc3n2)cc1Cl | 63% | -13% | . | -9% | 2% | -5
CCCCn1c(=O)c2[nH]c(C34CC5CC(CC3C5)C4)nc2n(CCCO)c1=O | . | . | 27%[59 µM] | . | . | .
Cc1cc(C(=O)NC(C)CCC(C)C)c2ccccc2n1 (stereo unspecified) | 38% | -14% | 45µM* | 11% | . | 3
O=C1NC(=O)/C(=C\c2ccc(N3CCOCC3)o2)N1 | 15% | -7% | 25µM* | 7% | . | 4
Nc1cccnc1S(=O)(=O)c1cccc(C(F)(F)F)c1 | 35% | -7% | . | . | . | 1
CCOc1ccc(CCNC(=O)C(CC)n2nc(C)c3c(C)n(-c4ccccc4)nc3c2=O)cc1 (stereo unspecified) | 43% | -4% | -4%[59 µM] | -14% | . | .
Cc1cccc(NC(=S)NC(=O)c2ccc(Br)o2)c1C | 5% | 2% | -10%[59 µM] | ? | 3% | -9
